According to PubChem BioAssay (NCATS):
The list shows a part of the results. Inconclusive results are not listed. Active and inactive are the calls of the source. Calls follow the shape of the dose curve; as a rule, active = well fitted inhibition curve with a large enough effect; inconclusive = small, poorly fitted or top-dose-only effect; inactive = no such curve, though single readings can be large or run the other way.

Experiment: qHTS screen for small molecules that inhibit ELG1-dependent DNA repair: Hit Confirmation in Cell-Based Luciferin Assay (AID 624247)
Conditions: cell-free firefly luciferase luminescence counter-screen, ViewLux; series mostly up to 46.1 µM
Description: Cancer cells divide rapidly compared to normal cells in the body. During cell division, cancer cells need to duplicate their genome by DNA replication. The failure of genome duplication leads to cancer cells' death. Therefore, inhibitors of DNA replication could specifically kill cancer cells. Based on this concept, many chemotherapeutic agents were developed and have been used to treat cancer patients. However, there are a limited number of agents available in the clinical setting, and some of those that do exist have low efficacy and severe side effects. Therefore, if we can find the compounds that effectively block DNA replication either by directly damaging DNA or by inhibiting other cellular mechanisms, the options for cancer treatment will be broadened. With this in mind, we developed a quantitative high-throughput ELG1-luciferase reporter gene assay. Small molecules that specifically block ELG1 function in response to DNA damage can be identified by monitoring the suppression of luciferase activity. Since ELG1 defines a pathway for repairing DNA damage, agents blocking ELG1 function can be used to sensitize cancer cells to chemotherapeutic agents whose mechanism of action involves the induction of DNA damage. NIH Molecular Libraries Probe Production Network [MLPCN] NIH Chemical Genomics Center [NCGC] MLPCN Grant: R03 MH092164 Assay Provider: Kyungjae Myung, NHGRI, NIH
3 µL of substrate reagent will be pipetted into each well in 1536-well white, solid-bottom plates using a FRD dispenser, followed by addition of 23 nL of DMSO or compounds by pintool. After compound addition, 1 µL of luciferase will be added into the wells. The plates will be read in a ViewLux CCD-based plate reader.

Q: For `Cc1ccc(Nc2nc(N3CCOCC3)nc(N3CCOCC3)n2)cc1Cl`, which outcome is on record?
A: The outcome was “inactive”.

Q: For `CC(=O)N1CCc2cc(Br)cc(S(=O)(=O)CCC(=O)Nc3c(C)n(C)n(-c4ccccc4)c3=O)c21`, which outcome is on record?
A: The outcome was “inactive”.

Q: With `CS(=O)c1ccc(/C=C2\C=Cc3ccccc32)cc1` (stereo unspecified) as the compound, how does the outcome read?
A: Its outcome is “inactive”.

Q: Which outcome does the source give for `COc1ccc(NC(C)=O)cc1NC(=O)CN1CCN(C2c3ccccc3-c3ccccc32)CC1` here?
A: The outcome was “inactive”.

Q: For `O=C(C1CCCN(S(=O)(=O)c2ccccc2)C1)N1CCN(c2ccc(F)cc2)CC1` (stereo unspecified), which outcome is on record?
A: The outcome was “inactive”.

Q: Which outcome does the source give for `O=C(Nn1c(SCc2ccc([N+](=O)[O-])cc2)nc2ccccc2c1=O)c1ccc(F)cc1` here?
A: The outcome was “inactive”.

Q: For `COc1ccc(NC(=O)c2sc3nc(C)nc(N4CCN(c5ccccn5)CC4)c3c2C)c(OC)c1`, which outcome is on record?
A: Its outcome is “inactive”.

Q: For `COc1ccc(CSc2nc(N3CCOCC3)c3c(c2C#N)CC(C)(C)OC3)cc1`, which outcome is on record?
A: The outcome was “inactive”.

Q: For `Cc1ccccc1NC(=O)CSc1nc2ccc(Nc3nc(N4CCOCC4)nc(N4CCOCC4)n3)cc2s1`, which outcome is on record?
A: Its outcome is “inactive”.

Q: With `Cc1ccc(OCC(=O)Nc2ccc(-c3nc4ncccc4o3)cc2)cc1` as the compound, how does the outcome read?
A: The outcome was “inactive”.

Q: For `CCOC(=O)c1cccc(NC(=O)C2CCN(c3ncnc4c3nc3n4CCCCC3)CC2)c1`, which outcome is on record?
A: The outcome was “inactive”.
